Measured values published in PubChem BioAssay AID1159580 (chemical genetic matrix, 2015).
Where “and” joins values, the source holds several entries; their conditions need not be identical. Equal entries are not always repeated. The campaign covered roughly 5,500 compounds. About 2,000 (36%) were called active. Roughly 18% stayed inconclusive and do not appear here. Rule as the data show it: active = normalized growth mostly below about 0.91 (no sharp cut-off); inconclusive = no clear call, values can overlap the other calls; inactive = mostly above about 0.92. This is one part of the list.

Assay: chemical genetic growth profiling, strain panel (AID 1159580);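 also: tested at 20 µM; growth read once vehicle control cultures reached saturation at 30 °C; 1 = growth at the plate median or of vehicle wells; lower values mean less growth of the strain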
Conditions: S. cerevisiae deletion strains, growth OD

Measured: normalized growth

CN1CCc2cc3c(cc2C1O)OCO3 (centres undefined)
inactive: locus YAL021C, strain ccr4, hits give low values 1.03 | locus YAL026C, strain drs2, hits give low values 0.986 | locus YAL030W, strain snc1, hits give low values 0.993 | locus YBL061C, strain skt5, hits give low values 0.984 | locus YBR009C, strain hhf1, hits give low values 1.01 | locus YBR021W, strain FUR4, hits give low values 1.08 | locus YBR023C, strain chs3, hits give low values 1.01 | locus YBR171W, strain sec66, hits give low values 0.978 | locus YBR229C, strain ROT2, hits give low values 0.954 | locus YBR231C, strain swc5, hits give low values 0.954 | locus YBR279W, strain paf1, hits give low values 1 | locus YCL011C, strain gbp2, hits give low values 1.01 | locus YCL016C, strain dcc1, hits give low values 1.01 | locus YCL029C, strain bik1, hits give low values 0.982 | locus YCL061C, strain MRC1, hits give low values 1 | locus YCL069W, strain vba3, hits give low values 0.988 | locus YCR088W, strain abp1, hits give low values 0.988 | locus YDL005C, strain med2, hits give low values 0.992 | locus YDL035C, strain GPR1, hits give low values 0.993 | locus YDL040C, strain nat1, hits give low values 0.995 | locus YDL074C, strain BRE1, hits give low values 1.03 | locus YDL101C, strain DUN1, hits give low values 0.977 | locus YDL185W, strain tfp1, hits give low values 0.969 | locus YDL192W, strain arf1, hits give low values 0.998 | locus YDR001C, strain nth1, hits give low values 0.994 | locus YDR069C, strain doa4, hits give low values 0.969 | locus YDR101C, strain arx1, hits give low values 1.02 | locus YDR137W, strain rgp1, hits give low values 0.981 | locus YDR150W, strain NUM1, hits give low values 0.987 | locus YDR159W, strain sac3, hits give low values 0.946 | locus YDR162C, strain NBP2, hits give low values 0.943 | locus YDR195W, strain ref2 0.934 | locus YDR297W, strain sur2, hits give low values 1.01 | locus YDR318W, strain mcm21, hits give low values 0.978 | locus YDR334W, strain swr1, hits give low values 0.993 | locus YDR335W, strain msn5, hits give low values 1.01 | locus YDR388W, hits give low values 0.956 | locus YDR392W, strain spt3, hits give low values 0.926 | locus YDR502C, strain sam2, hits give low values 0.973 | locus YEL003W, strain gim4, hits give low values 0.966 | locus YEL037C, strain rad23, hits give low values 1 | locus YEL061C, strain CIN8 (second series), hits give low values 0.987 | locus YEL061C, strain CIN8, hits give low values 0.99 | locus YER015W, strain faa2, hits give low values 0.996 | locus YER016W, strain bim1, hits give low values 0.986 | locus YER110C, hits give low values 0.977 | locus YER111C, strain swi4, hits give low values 0.992 | locus YER155C, strain BEM2 (second series), hits give low values 0.962 | locus YER155C, strain BEM2, hits give low values 0.984 | locus YER167W, strain BCK2, hits give low values 0.986 | locus YFR010W, strain ubp6, hits give low values 0.979 | locus YGL078C, strain dbp3, hits give low values 0.995 | locus YGL086W, strain mad1, hits give low values 1.05 | locus YGL167C, strain pmr1, hits give low values 0.989 | locus YGL173C, strain kem1, hits give low values 0.994 | locus YGL227W, strain vid30, hits give low values 0.986 | locus YGL240W, strain doc1, hits give low values 0.957 | locus YGL248W, strain PDE1, hits give low values 0.974 | locus YGL253W, strain hxk2, hits give low values 0.988 | locus YGR135W, strain pre9, hits give low values 0.966 | locus YGR252W, strain gcn5, hits give low values 0.95 | locus YHR013C, strain ard1, hits give low values 0.995 | locus YHR027C, strain rpn1, hits give low values 0.991 | locus YHR030C, strain SLT2, hits give low values 0.992 and 1.09 | locus YHR079C, strain IRE1 (second series), hits give low values 0.978 | locus YHR079C, strain IRE1, hits give low values 1.1 | locus YHR094C, strain hxt1, hits give low values 0.968 | locus YHR129C, strain ARP1, hits give low values 0.99 | locus YHR142W, strain chs7, hits give low values 1.01 | locus YHR200W, strain rpn10, hits give low values 0.964 | locus YIL066C, strain RNR3, hits give low values 0.989 | locus YIL073C, strain SPO22, hits give low values 0.988 | locus YIL125W, strain kgd1, hits give low values 0.988 | locus YIR030C, strain dcg1, hits give low values 0.977 | locus YJL092W, strain hpr5, hits give low values 1 | locus YJL095W, strain BCK1 (second series), hits give low values 1.01 | locus YJL095W, strain BCK1, hits give low values 0.953 and 1.06 | locus YJL115W, strain asf1, hits give low values 0.994 | locus YJL129C, strain trk1, hits give low values 0.979 | locus YJL134W, strain LCB3, hits give low values 0.989 | locus YJL154C, strain vps35, hits give low values 0.989 | locus YJL164C, strain tpk1, hits give low values 1 | locus YJL166W, strain qcr8, hits give low values 0.98 | locus YJL168C, strain set2, hits give low values 0.989 | locus YJL187C, strain SWE1 (second series), hits give low values 0.974 | locus YJL187C, strain SWE1, hits give low values 0.995 | locus YJR043C, strain POL32, hits give low values 0.975 | locus YJR066W, strain TOR1, hits give low values 0.999 | locus YJR075W, strain HOC1, hits give low values 0.976 | locus YKL009W, strain mrt4, hits give low values 0.964 | locus YKL068W, hits give low values 0.989 | locus YKL085W, strain MDH1 (second series), hits give low values 0.974 | locus YKL085W, strain MDH1, hits give low values 0.974 | locus YKL160W, strain elf1, hits give low values 0.996 | locus YKR001C, strain vps1, hits give low values 0.998 | locus YKR026C, strain gcn3, hits give low values 0.978 | locus YKR091W, strain srl3, hits give low values 0.992 | locus YLL001W, strain dnm1, hits give low values 0.983 | locus YLL026W, hits give low values 0.998 | locus YLL041C, strain sdh2, hits give low values 0.999 | locus YLR027C, strain aat2, hits give low values 0.995 | locus YLR039C, strain RIC1, hits give low values 0.928 | locus YLR058C, strain SHM2, hits give low values 0.969 | locus YLR102C, strain apc9, hits give low values 0.98 | locus YLR113W, strain HOG1, hits give low values 1.07 | locus YLR221C, strain rsa3, hits give low values 1 | locus YLR258W, strain gsy2, hits give low values 1.01 | locus YLR262C, strain YPT6 (second series), hits give low values 1.01 | locus YLR262C, strain YPT6, hits give low values 0.911 | locus YLR268W, strain sec22, hits give low values 1 | locus YLR320W, strain mms22, hits give low values 0.985 | locus YLR330W, strain CHS5, hits give low values 0.991 | locus YLR342W, strain FKS1 (second series), hits give low values 1.04 | locus YLR342W, strain FKS1, hits give low values 0.999 | locus YLR357W, strain rsc2, hits give low values 0.977 | locus YLR370C, strain arc18, hits give low values 1 | locus YLR371W, strain rom2, hits give low values 0.985 | locus YLR384C, strain iki3, hits give low values 0.981 | locus YLR418C, strain cdc73, hits give low values 0.95 | locus YML016C, strain PPZ1, hits give low values 0.992 | locus YML032C, strain rad52, hits give low values 0.974 | locus YML120C, strain ndi1, hits give low values 0.995 | locus YML124C, strain tub3, hits give low values 0.983 | locus YMR058W, strain fet3, hits give low values 1.01 | locus YMR078C, strain ctf18, hits give low values 0.984 | locus YMR125W, strain sto1, hits give low values 0.987 | locus YMR129W, hits give low values 0.987 | locus YMR205C, strain PFK2, hits give low values 0.996 | locus YMR223W, strain ubp8, hits give low values 0.956 | locus YMR231W, strain pep5, hits give low values 0.979 | locus YMR263W, strain SAP30, hits give low values 0.981 | locus YMR307W, strain GAS1, hits give low values 0.951 | locus YNL067W, strain RPL9B, hits give low values 0.97 | locus YNL071W, strain lat1, hits give low values 1 | locus YNL153C, strain GIM3, hits give low values 0.968 | locus YNL183C, strain NPR1, hits give low values 0.999 | locus YNL209W, strain ssb2, hits give low values 1 | locus YNL233W, strain BNI4, hits give low values 0.998 | locus YNL248C, strain rpa49, hits give low values 1 | locus YNL250W, strain rad50, hits give low values 0.988 | locus YNL271C, strain bni1, hits give low values 0.982 | locus YNL298W, strain CLA4, hits give low values 0.956 | locus YNL307C, strain MCK1, hits give low values 0.988 | locus YNL322C, strain KRE1 (second series), hits give low values 1 | locus YNR049C, strain mso1, hits give low values 1 | locus YNR052C, strain pop2, hits give low values 0.982 | locus YOL012C, strain htz1 1.7 | locus YOL147C, strain pex11, hits give low values 0.986 | locus YOR001W, strain rrp6, hits give low values 0.961 | locus YOR061W, strain CKA2, hits give low values 0.969 | locus YOR069W, strain VPS5, hits give low values 0.994 | locus YOR070C, strain gyp1, hits give low values 0.993 | locus YOR080W, strain dia2, hits give low values 0.977 | locus YOR083W, strain WHI5, hits give low values 1.01 | locus YOR106W, strain vam3, hits give low values 1.01 | locus YOR136W, strain idh2, hits give low values 0.989 | locus YOR144C, strain elg1, hits give low values 0.977 | locus YOR184W, strain ser1, hits give low values 0.959 | locus YOR231W, strain MKK1, hits give low values 1.09 | locus YOR265W, strain rbl2, hits give low values 1.01 | locus YOR270C, strain vph1, hits give low values 0.995 | locus YOR290C, strain snf2, hits give low values 1.04 | locus YOR316C, strain cot1, hits give low values 0.979 | locus YPL051W, strain arl3, hits give low values 0.994 | locus YPL078C, strain atp4, hits give low values 1.01 | locus YPL106C, strain sse1, hits give low values 0.994 | locus YPL240C, strain hsp82, hits give low values 0.99 | locus YPL241C, strain CIN2, hits give low values 0.988 | locus YPL256C, strain CLN2, hits give low values 1.08 | locus YPR119W, strain clb2, hits give low values 0.982 | locus YPR141C, strain kar3, hits give low values 0.978 | locus YPR163C, strain tif3, hits give low values 0.987 | locus YPR167C, strain met16, hits give low values 0.99 | strain wtn01, hits give low values 1.04
